# Records with an inconclusive call do not appear. Entries that show only a call come without a potency. Calls of active or inactive are those of the source. Unless noted, the call rests on the fitted dose curve; in most records, active means well fitted curve in the direction sought with a large enough effect in the repeat runs; inconclusive means weak or mixed curves; inactive means no such curve, though single readings can be large; an effect the other way counts as inactive or inconclusive.
# How the values were obtained:
# [1] = target: Androgen receptor (Homo sapiens) (UniProt P10275); test: qHTS assay to identify small molecule antagonists of the androgen receptor (AR) signaling pathway using the MDA cell line in the presence of 0.5 nM R1881 (AID 1259243); further: nearly all actives have a fitted effect of over 50% in size
# Sequence of Androgen receptor (Homo sapiens) (P10275 whole entry, looked up): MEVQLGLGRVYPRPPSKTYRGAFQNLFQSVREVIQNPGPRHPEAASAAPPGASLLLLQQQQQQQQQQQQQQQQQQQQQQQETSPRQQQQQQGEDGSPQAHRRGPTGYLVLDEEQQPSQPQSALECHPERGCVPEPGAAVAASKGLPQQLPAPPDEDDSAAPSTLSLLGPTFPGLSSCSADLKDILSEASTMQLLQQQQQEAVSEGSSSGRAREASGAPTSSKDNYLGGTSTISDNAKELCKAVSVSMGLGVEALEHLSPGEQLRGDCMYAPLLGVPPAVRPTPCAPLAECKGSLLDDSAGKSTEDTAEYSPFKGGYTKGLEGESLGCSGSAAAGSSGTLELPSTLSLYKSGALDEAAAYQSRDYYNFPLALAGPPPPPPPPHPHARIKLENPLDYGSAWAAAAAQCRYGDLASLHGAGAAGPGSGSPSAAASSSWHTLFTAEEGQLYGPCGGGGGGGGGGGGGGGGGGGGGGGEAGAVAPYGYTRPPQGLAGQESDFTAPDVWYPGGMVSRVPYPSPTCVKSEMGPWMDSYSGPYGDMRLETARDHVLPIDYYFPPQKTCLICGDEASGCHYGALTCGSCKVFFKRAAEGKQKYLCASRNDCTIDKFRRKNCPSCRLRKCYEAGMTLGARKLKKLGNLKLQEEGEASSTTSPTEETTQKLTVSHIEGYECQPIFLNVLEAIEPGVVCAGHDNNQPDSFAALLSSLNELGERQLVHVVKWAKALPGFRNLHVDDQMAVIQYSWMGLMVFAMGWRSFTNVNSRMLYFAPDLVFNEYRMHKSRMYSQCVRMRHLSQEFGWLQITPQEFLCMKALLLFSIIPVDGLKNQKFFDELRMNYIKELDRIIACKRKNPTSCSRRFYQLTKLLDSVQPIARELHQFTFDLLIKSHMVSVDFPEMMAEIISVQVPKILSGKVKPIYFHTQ
# Method in brief: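 Cells: MDA-kb2 (MMTV-luc). Stimulus: 0.5 nM R1881. Time: 16 hr, 37C, no CO2. Detection: ONE-Glo luminescence after 30 min at RT.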
# [2] = qHTS assay to identify small molecule phospholipidosis (PLD) inducers (AID 1259344; active means well fitted curve in the direction sought with a large enough effect; an effect the other way counts as inactive or inconclusive)
# Method in brief: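 Read-out is LipidTOX Red fluorescence (ex 595/em 615) imaged in HepG2 cells after 24 h compound exposure at 37 C, with Hoechst nuclear counterstain (ex 352/em 461) allowing per-cell normalisation.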
# [3] = qHTS assay to identify small molecule HDAC inhibitors (AID 1259364);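 further: wild-type HCT-116 cells with endogenous class I/II HDAC activity; top concentration of the series differs between compounds; nearly all actives have a fitted effect of over 45% in size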
# Method in brief: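 After a 2 hr compound incubation (37C, 5% CO2), HCT-116 cells seeded at 1,500/well the day before received HDAC-Glo reagent; signal read as luminescence after 30 min at room temperature.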
# [4] = qHTS assay to identify small molecule HDAC inhibitors - cell viability counter screen (AID 1259365); further: series mostly up to about 92 µM; nearly all actives have a fitted effect of over 50% in size
# Method in brief: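 HCT-116 wild-type, overnight attachment; 2hr drug exposure, 37C; CellTiter-Glo luminescent ATP readout after 30min RT.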
# [5] = qHTS assay to identify small molecule agonists of the sonic hedgehog signaling (Shh) pathway (AID 1259368; calls by dose curve;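 further: NIH/3T3-derived 3T3Gli1-Luc cells carrying a stable Gli1-driven firefly luciferase reporter; series mostly up to about 92 µM; nearly all actives have a fitted effect of over 15% in size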)
# Method in brief: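 Stable NIH/3T3 Gli1-Luc reporter clone; 24 hr cpd exposure after a 4 hr settling period; luminescence endpoint.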
# [6] = qHTS assay to identify small molecule antagonists of the sonic hedgehog signaling (Shh) pathway (AID 1259369; calls by dose curve; further: nearly all actives have a fitted effect of over 45% in size; further: potency means the concentration at half of the fitted maximal effect)
# Method in brief: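 Gli1 transcriptional reporter (firefly Luc) in NIH/3T3 background, conditioned-medium activated. 24hr exposure, luminescence endpoint.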
# [7] = target: Estrogen receptor beta (Homo sapiens) (UniProt Q92731); test: qHTS assay to identify small molecule antagonists of the estrogen receptor beta (ER-beta) signaling pathway (AID 1259378; active means well fitted inhibition curve with a large enough effect in the signal ratio in the repeat runs, not every such curve was filed as active; the % refers to the signal ratio; further: potency means the concentration at half of the fitted maximal effect)
# Sequence of Estrogen receptor beta (Homo sapiens) (Q92731 whole entry, looked up): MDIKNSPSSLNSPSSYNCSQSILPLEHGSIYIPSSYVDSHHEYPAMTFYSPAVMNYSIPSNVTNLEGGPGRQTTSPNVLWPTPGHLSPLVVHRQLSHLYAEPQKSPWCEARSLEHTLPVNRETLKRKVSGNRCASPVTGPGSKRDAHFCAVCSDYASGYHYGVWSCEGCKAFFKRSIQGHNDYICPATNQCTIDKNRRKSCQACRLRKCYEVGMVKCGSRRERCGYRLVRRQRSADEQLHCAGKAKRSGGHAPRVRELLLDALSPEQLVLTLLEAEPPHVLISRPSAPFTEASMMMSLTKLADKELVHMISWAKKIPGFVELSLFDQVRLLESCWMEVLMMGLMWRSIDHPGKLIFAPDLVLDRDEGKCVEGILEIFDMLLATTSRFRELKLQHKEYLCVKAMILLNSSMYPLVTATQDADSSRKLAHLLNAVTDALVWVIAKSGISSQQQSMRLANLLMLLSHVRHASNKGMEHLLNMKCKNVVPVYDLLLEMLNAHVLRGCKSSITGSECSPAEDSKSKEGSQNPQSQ
# Method in brief: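 ER-beta-UAS-bla HEK293T cells in 2% charcoal-stripped FBS medium treated with compound plus 1nM final 17-beta-estradiol for 16 hr at 37C. Beta-lactamase reporter read by FRET substrate fluorescence after 2 hours at room temperature.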
# [8] = qHTS assay to identify small molecule agonists of the androgen receptor (AR) signaling pathway in the presence of an antagonist - cell viability counter screen (AID 1259379); further: nearly all actives have a fitted effect of over 25% in size; further: potency means the concentration at half of the fitted maximal effect
# Method in brief: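 Counter screen for cell viability run in parallel with the AR agonist-mode luciferase assay. MDA-kb2 cells were co-treated with nilutamide (3.0uM final) and compounds, then incubated 16 hr at 37C, and CellTiter-Fluor fluorescence was measured.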
# [9] = target: Androgen receptor (Homo sapiens) (UniProt P10275); test: qHTS assay to identify small molecule agonists of the androgen receptor (AR) signaling pathway in the presence of an antagonist (AID 1259381; calls by dose curve; further: nearly all actives have a fitted effect of over 15% in size)
# Method in brief: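 AR antagonist background: nilutamide 3.0uM final. Cell line: MDA-kb2, MMTV-driven luciferase, responsive to both AR and GR. Exposure 16hr, 37C, no CO2; ONE-Glo luminescence.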
# [10] = qHTS assay to identify small molecule antagonists of the estrogen receptor beta (ER-beta) signaling pathway - cell viability counter screen (AID 1259382); further: nearly all actives have a fitted effect of over 55% in size; further: potency means the concentration at half of the fitted maximal effect
# Method in brief: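 HEK293T ER-beta-UAS-bla, 2% charcoal-stripped FBS; compounds + 1nM E2 16 hr 37C; CellTiter-Glo luminescence, 30 min RT.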
# [11] = target: Thyrotropin receptor (Homo sapiens) (UniProt P16473); test: qHTS assay to identify small molecule antagonists of the thyroid stimulating hormone receptor (TSHR) signaling pathway (AID 1259385; calls by dose curve; further: nearly all actives have a fitted effect of over 20% in size)
# Sequence of Thyrotropin receptor (Homo sapiens) (P16473 whole entry, looked up): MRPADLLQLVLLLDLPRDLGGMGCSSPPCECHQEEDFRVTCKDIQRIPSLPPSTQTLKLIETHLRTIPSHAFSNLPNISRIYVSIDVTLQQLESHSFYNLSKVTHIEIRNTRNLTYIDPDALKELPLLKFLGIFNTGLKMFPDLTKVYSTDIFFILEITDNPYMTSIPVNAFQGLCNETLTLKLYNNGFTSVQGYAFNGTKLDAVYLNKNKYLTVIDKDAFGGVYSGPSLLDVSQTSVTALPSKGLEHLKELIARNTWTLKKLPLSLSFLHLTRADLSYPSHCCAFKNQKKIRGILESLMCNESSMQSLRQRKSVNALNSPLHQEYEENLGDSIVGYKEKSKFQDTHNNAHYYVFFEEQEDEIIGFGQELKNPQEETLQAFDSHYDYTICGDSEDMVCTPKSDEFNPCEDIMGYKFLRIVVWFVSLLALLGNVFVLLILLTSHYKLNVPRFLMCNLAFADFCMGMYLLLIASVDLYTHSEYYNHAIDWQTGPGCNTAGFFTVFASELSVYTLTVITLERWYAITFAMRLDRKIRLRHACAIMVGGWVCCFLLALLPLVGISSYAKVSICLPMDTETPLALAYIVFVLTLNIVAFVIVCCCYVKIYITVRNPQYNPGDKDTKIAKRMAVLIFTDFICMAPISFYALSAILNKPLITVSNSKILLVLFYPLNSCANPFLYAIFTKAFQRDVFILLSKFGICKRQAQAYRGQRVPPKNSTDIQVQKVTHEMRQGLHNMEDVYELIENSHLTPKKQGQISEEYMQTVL
# Method in brief: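 TSHR-HEK293 cells (800/well) plated 18 h, then compounds with Ro20-1724 and TSH at 1.5 ng/mL final, 30 min at room temperature. cAMP quantified by HTRF (cAMP-d2/anti-cAMP-cryptate, 1 h); 15 concentrations in triplicate.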
# [12] = qHTS assay to identify small molecule antagonists of the androgen receptor (AR) signaling pathway using the MDA cell line in the presence of 0.5 nM R1881 - cell viability counter screen (AID 1259242); further: nearly all actives have a fitted effect of over 45% in size
# Method in brief: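 Human breast carcinoma MDA-kb2 cells, cultured without CO2, receive compounds alongside 0.5 nM (final) R1881 agonist. After 16 hr at 37C, viability is taken as live-cell protease signal.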
# [13] = qHTS assay to identify small molecule agonists of the sonic hedgehog signaling (Shh) pathway - cell viability counter screen (AID 1259366); further: nearly all actives have a fitted effect of over 50% in size; further: potency means the concentration at half of the fitted maximal effect
# Method in brief: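 Compounds in DMSO were pin-transferred onto 3T3 Gli1-Luc cells that had settled 4hr; plates then stood 24hr at 37C and 5% CO2. One hour before the end, CellTiter-Fluor was added and fluorescence recorded.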
# [14] = qHTS assay to identify small molecule antagonists of the sonic hedgehog signaling (Shh) pathway - cell viability counter screen (AID 1259367); further: nearly all actives have a fitted effect of over 55% in size; further: potency means the concentration at half of the fitted maximal effect
# Method in brief: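 Fluorescence read-out (CellTiter-Fluor, 1 hr at 37C) taken after 23 hr compound treatment of 3T3 Gli1-Luc cells stimulated with conditioned medium. Cells were seeded at 2,000 per well and pre-incubated 4 hr.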
# [15] = target: Estrogen receptor beta (Homo sapiens) (UniProt Q92731); test: qHTS assay to identify small molecule agonists of the estrogen receptor beta (ER-beta) signaling pathway (AID 1259377; active means well fitted activation curve with a large enough effect in the signal ratio in the repeat runs, not every such curve was filed as active; the % refers to the signal ratio)
# Method in brief: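 qHTS in ER-beta-UAS-bla HEK293T cells: 6 hr settling, then 16 hr compound at 37C, then LiveBLAzer substrate 2 h at RT before fluorescence reading.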
# [16] = qHTS assay to identify small molecule agonists or antagonists of the thyroid stimulating hormone receptor (TSHR) signaling pathway - wild type cell line counter screen (AID 1259384; calls by dose curve)
# Method in brief: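 Wild-type Hek293 cells, 800/well, 18 h at 37C, then compound with Ro20-1724 for 30 min RT. cAMP by HTRF (cAMP-d2/anti-cAMP cryptate), 1 h RT, fluorescence read. 15 concentrations, triplicates.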
# [17] = target: Estrogen receptor (Homo sapiens) (UniProt P03372); test: qHTS assay to identify small molecule antagonists of the estrogen receptor alpha (ER-alpha) signaling pathway using the BG1 cell line in the presence of 0.1 nM 17-beta-estradiol (AID 1259244); further: nearly all actives have a fitted effect of over 50% in size; further: potency means the concentration at half of the fitted maximal effect
# Sequence of Estrogen receptor (Homo sapiens) (P03372 whole entry, looked up): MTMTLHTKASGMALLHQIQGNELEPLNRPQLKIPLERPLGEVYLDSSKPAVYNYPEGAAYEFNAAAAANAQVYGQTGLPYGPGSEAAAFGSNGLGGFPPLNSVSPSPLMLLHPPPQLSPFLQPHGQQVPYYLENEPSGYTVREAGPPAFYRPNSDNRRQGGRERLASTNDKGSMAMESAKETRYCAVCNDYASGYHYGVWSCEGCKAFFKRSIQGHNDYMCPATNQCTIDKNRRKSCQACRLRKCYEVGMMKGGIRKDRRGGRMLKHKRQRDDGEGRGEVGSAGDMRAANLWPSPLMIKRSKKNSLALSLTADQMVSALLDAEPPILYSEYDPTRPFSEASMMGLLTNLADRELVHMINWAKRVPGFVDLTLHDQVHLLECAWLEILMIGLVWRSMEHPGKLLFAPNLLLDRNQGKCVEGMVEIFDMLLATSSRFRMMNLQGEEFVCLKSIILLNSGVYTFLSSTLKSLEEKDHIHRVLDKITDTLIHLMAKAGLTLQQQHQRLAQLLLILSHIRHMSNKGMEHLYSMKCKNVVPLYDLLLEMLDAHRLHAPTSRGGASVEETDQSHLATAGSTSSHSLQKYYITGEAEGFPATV
# Method in brief: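 Seeding of stripped-serum-adapted VM7Luc4E2 cells, 24 h attachment, compound transfer, then 0.1 nM final 17beta-estradiol; after 22 h incubation, ONE-Glo reagent and luminescence reading.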
# [18] = qHTS assay to identify small molecule agonists of the estrogen receptor beta (ER-beta) signaling pathway - cell viability counter screen (AID 1259380); further: nearly all actives have a fitted effect of over 30% in size; further: potency means the concentration at half of the fitted maximal effect
# Method in brief: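 In this qHTS counter screen, HEK293T cells carrying an ER-beta/UAS beta-lactamase reporter, grown in 2% charcoal-stripped FBS, received compound for 16 hr; ATP-based CellTiter-Glo luminescence was then read after 30 min at room temperature.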
# [19] = target: Estrogen receptor (Homo sapiens) (UniProt P03372); test: qHTS assay to identify small molecule agonists of the estrogen receptor alpha (ER-alpha) signaling pathway in the presence of an antagonist (AID 1259383; calls by dose curve; further: top concentration of the series differs between compounds; nearly all actives have a fitted effect of over 15% in size)
# Method in brief: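 ER-alpha agonism measured under antagonist challenge: 10.0nM ICI-182,780 (final) plus compound, 15 concentrations, 22hr, VM7Luc4E2 ERE-luciferase cells. Read by luminescence.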
SMILES,Potency [1],outcome [2],Potency [3],outcome [4],outcome [5],Potency [6],Potency [7],Potency [8],Potency [9],Potency [10],Potency [11],outcome [12],Potency [13],Potency [14],outcome [15],Potency [16],Potency [17],Potency [18],Potency [19]
CC(C)(C)NCC(O)c1cc(Cl)c(N)c(Cl)c1 (configuration not stated),inactive,inactive,inactive,inactive,inactive,inactive,inactive,inactive,inactive,inactive,inactive,,,,,,,,
CC(C)(C)OC(=O)c1ncn2c1[C@@H]1CCCN1C(=O)c1c(Br)cccc1-2,,inactive,inactive,inactive,,inactive,inactive,,,inactive,,inactive,inactive,inactive,inactive,inactive,,,
COc1cccc2c1cc([N+](=O)[O-])c1c(C(=O)O)cc3c(c12)OCO3,,,inactive,,,1.54 µM (active),19.3 µM (active),48.6 µM (active),,54.5 µM (active),inactive,,12.2 µM (active),12.2 µM (active),inactive,inactive,6.86 µM (active),48.6 µM (active),inactive
CCN(CC)C(=O)[C@@H]1C=C2c3cccc4[nH]cc(c34)C[C@H]2N(C)C1,,inactive,inactive,inactive,inactive,,inactive,inactive,,,,inactive,,,inactive,,inactive,,inactive
COc1cc(OC)nc(NC(=O)NS(=O)(=O)c2ncccc2OCC(F)(F)F)n1,,,inactive,inactive,inactive,,inactive,inactive,,inactive,inactive,inactive,inactive,inactive,,inactive,inactive,,
CNNC,,,inactive,inactive,inactive,inactive,inactive,inactive,,inactive,,inactive,inactive,inactive,,,inactive,,inactive
COC(C)(C)C,,,inactive,inactive,inactive,inactive,inactive,inactive,,,inactive,inactive,inactive,inactive,inactive,inactive,,inactive,
CC1(C)C(=O)NC(=O)NC1=O,,,inactive,inactive,inactive,,inactive,inactive,,inactive,inactive,inactive,inactive,inactive,inactive,inactive,inactive,inactive,
C=C(C)[C@@H]1CC=C(C=O)CC1,,,inactive,inactive,inactive,inactive,,inactive,,inactive,inactive,inactive,inactive,inactive,,inactive,inactive,inactive,inactive
Nc1cc2c3c(c1)C(c1ccccc1)=N[C@@H](NC(=O)c1cccnc1)C(=O)N3CC2,,,inactive,inactive,,,inactive,inactive,,inactive,inactive,inactive,inactive,inactive,,inactive,inactive,,inactive
O=C(Cc1ccccc1)OCc1ccccc1,,,,inactive,inactive,inactive,inactive,inactive,,inactive,inactive,inactive,,inactive,inactive,inactive,inactive,,inactive
O=[N+]([O-])c1cccc2cccnc12,,,inactive,inactive,inactive,inactive,,inactive,,,inactive,inactive,,inactive,,inactive,inactive,inactive,inactive

# — PubChem BioAssay (Tox21)
